The values that follow come from PMC4336329 (PLoS ONE, 2015).

Each structure is given as a SMILES string. In all, about 310,000 compounds went through this assay and about 2,200 (0.71%) showed an effect of 50% or more. The effect is printed as a negative number. Only a selection was taken, and strong results are over-represented in it overall.

In the assay the target is human ether-à-go-go-related gene (hERG) potassium channel (human, UniProt Q12809). Nature of the assay: primary screen, population patch clamp on CHO cells stably expressing hERG; higher = less effect of the substance.
Sequence of human ether-à-go-go-related gene (hERG) potassium channel (Q12809 whole entry, looked up): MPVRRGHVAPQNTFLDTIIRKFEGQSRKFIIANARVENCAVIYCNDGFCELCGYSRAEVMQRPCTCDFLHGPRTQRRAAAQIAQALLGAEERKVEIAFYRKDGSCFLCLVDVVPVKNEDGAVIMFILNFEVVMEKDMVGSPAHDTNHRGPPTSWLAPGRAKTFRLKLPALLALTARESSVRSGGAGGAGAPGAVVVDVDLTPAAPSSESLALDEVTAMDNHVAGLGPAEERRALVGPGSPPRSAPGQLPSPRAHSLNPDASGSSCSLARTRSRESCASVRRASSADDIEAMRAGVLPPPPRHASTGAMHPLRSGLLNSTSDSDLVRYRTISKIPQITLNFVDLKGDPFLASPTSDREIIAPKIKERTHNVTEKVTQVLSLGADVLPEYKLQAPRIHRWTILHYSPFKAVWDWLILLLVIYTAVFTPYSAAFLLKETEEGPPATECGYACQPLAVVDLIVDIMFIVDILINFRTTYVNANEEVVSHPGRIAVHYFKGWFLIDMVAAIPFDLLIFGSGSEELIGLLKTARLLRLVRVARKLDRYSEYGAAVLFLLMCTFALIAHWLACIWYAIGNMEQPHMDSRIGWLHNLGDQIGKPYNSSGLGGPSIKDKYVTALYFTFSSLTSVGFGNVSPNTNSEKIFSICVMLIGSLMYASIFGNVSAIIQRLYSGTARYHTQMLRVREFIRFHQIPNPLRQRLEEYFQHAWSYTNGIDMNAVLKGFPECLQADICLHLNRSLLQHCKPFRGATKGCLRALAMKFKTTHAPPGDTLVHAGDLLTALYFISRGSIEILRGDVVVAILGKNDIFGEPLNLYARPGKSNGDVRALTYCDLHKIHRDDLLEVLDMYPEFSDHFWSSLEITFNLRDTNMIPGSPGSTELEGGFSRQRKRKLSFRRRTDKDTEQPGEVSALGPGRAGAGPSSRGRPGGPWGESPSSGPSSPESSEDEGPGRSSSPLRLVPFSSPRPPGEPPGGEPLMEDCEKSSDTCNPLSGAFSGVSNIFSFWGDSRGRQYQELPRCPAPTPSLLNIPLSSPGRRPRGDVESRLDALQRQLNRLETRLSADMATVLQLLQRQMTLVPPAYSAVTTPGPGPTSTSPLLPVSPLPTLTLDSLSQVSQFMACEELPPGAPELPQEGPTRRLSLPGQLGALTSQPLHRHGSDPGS
With `Cc1ccc(-n2[nH]c(C)c(/C=N/Nc3ccc([N+](=O)[O-])cc3[N+](=O)[O-])c2=O)cc1C`, the “hERG current change (%, negative = inhibition) at 1uM” value was 9.38%. `COc1ccc(C(=O)NCCc2cccc(Cl)c2)cc1OC1CCN(C(C)=O)CC1`: the “hERG current change (%, negative = inhibition) at 1uM” value is given as -6.31%. Under `O=C(CSc1nnc(-c2ccccn2)n1Cc1ccccc1)Nc1ccc2c(c1)OCO2` stands 7.03%; under `O=C(c1ccco1)N1CCN(c2nc3ccsc3c(=O)s2)CC1`, -74.5%. For `COc1ccccc1C1c2ccc3ccccc3c2Oc2ncn(CCN(C)C)c(=N)c21` (stereo not shown), the “hERG current change (%, negative = inhibition) at 1uM” value is reported as -7%. For `Clc1cccc(OCCCCN2CCCCC2)c1`, the “hERG current change (%, negative = inhibition) at 1uM” value is reported as -4.66%. As for `COc1ccc(CC(=O)Nc2cc(S(=O)(=O)N3CCCCC3)ccc2N2CCN(C)CC2)cc1`, the “hERG current change (%, negative = inhibition) at 1uM” value is reported as -7.26%. Under `COc1ccc(-c2cc(C(F)(F)F)n3nc(C(=O)N4CCCCC4)cc3n2)cc1` stands 4.13%; under `O=C(NC(=S)Nc1cccc2c(O)cccc12)c1cccc(Br)c1`, 8.92%; under `CCc1ccc2[nH]c(=O)c(CN(CCN(C)C)C(=O)Nc3ccccc3OC)cc2c1`, -41.4%. Under `COc1ccc(OC)c(CN2CCC(CO)(CCOc3ccccc3)CC2)c1` stands -30%. In the case of `CC(=O)N1CCC(C(=O)NC2CC(C)(C)Cc3c2cnn3-c2ccc(F)cc2)CC1` (stereo not shown) it was -11.3%; in that of `Cc1ccc2c(c1)nnn2C1CCN(CC(=O)c2ccc(Cl)cc2)CC1`, -6.32%.

Turning to `Brc1ccc(CSc2ccc3nnc(-c4ccccn4)n3n2)cc1`, the “hERG current change (%, negative = inhibition) at 1uM” value was determined as -12.7%. In the case of `CCOC(=O)C1(CCc2ccccc2)CCN(Cc2cccc3nccnc23)CC1`, the “hERG current change (%, negative = inhibition) at 1uM” value is given as -19.3%. Under `CC(C)CN1CCC(=O)N([C@H](COc2ccccc2)Cc2ccccc2)CC1` stands -29.8%; under `CCN1CCN(c2nc(-c3ccccn3)nc3ccccc23)CC1`, -17.5%. For the compound `CCCn1c2c(c(=N)c3c1CCC3)CCCC2.I`, the “hERG current change (%, negative = inhibition) at 1uM” value is on record as 6.36%. Under `CCN(CC)S(=O)(=O)c1ccc(C)c(NC(=O)CNCCN(C(C)C)C(C)C)c1.O=C(O)C(=O)O` stands -66.5%; under `CCOC(=O)c1[nH]ncc1CN1CCCC(C(=O)c2cc(Cl)ccc2OC)C1` (stereo not shown), -29.9%; under `CN(C)CCN(Cc1ccccc1)c1ccccn1.Cl`, -19.1%.

With `Cc1occc1C(=O)NC1CCCN(Cc2ccc(CC(C)C)cc2)C1` (stereo not shown), the “hERG current change (%, negative = inhibition) at 1uM” value amounted to 6.64%.

For the compound `COc1ccc(NC(=O)CN2CCN(S(=O)(=O)c3ccc(Cl)cc3)CC2)cc1`, the “hERG current change (%, negative = inhibition) at 1uM” value is -64.1%. For `COC(=O)c1ccccc1NC(=O)CNc1cc(Cl)ccc1N1CCOCC1`, the “hERG current change (%, negative = inhibition) at 1uM” value is given as -0.671%.

For `Cl.O=C(NCCCn1ccnc1)c1cc(Cl)cc(Cl)c1`, the “hERG current change (%, negative = inhibition) at 1uM” value is on record as 4.65%. Under `CN(C)c1ccc(/C=C(/NC(=O)c2ccccc2)C(=O)NCCCn2ccnc2)cc1` stands 16.1%; under `CCOC(=O)C1(CCOc2ccccc2)CCN(Cc2ccc(C#CCCO)cc2)CC1`, 0.161%. In the case of `COc1ccc(NC(=S)N(CCCN2CCCC(C)C2)Cc2cccs2)cc1` (stereo not shown) it was -62.4%; in that of `O=C(COc1ccccc1)NNc1c2ccccc2nc2ccccc12`, 4.4%; in that of `CCN(CC)CC(=O)Nc1cc(N(C)C)nc2ccccc12.O=C(O)C(=O)O`, 6.57%. Under `O=C(Nc1ccccc1N1CCN(C(=O)c2ccc(Cl)cc2)CC1)c1cccc([N+](=O)[O-])c1` stands -65.2%; under `O=C(CN1CCN(Cc2ccccc2)CC1)N/N=C/C=C/c1ccccc1[N+](=O)[O-]`, -32.1%; under `COC(=O)c1cc(NC(=O)C2(S(=O)(=O)c3ccc(C)cc3)CC2)cc(C(=O)OC)c1`, 0.157%. With `CC1CN(C(=O)COc2ccc3c(-c4ccccc4)cc(=O)oc3c2)CC(C)O1` (stereo not shown), the “hERG current change (%, negative = inhibition) at 1uM” value was 10.8%. Under `O=C(NCCc1ccc(F)cc1)c1cc([N+](=O)[O-])ccc1N1CCOCC1` stands -98.2%; under `COc1ccc(C(=O)N2CCC(C(=O)Nc3ccc4c(c3)OCO4)CC2)cc1`, -59%. Under `COc1ccc(CN2CCC(N3CC(C)OC(C)C3)CC2)c(OC)c1OC.O=C(O)C(=O)O` (stereo not shown) stands 2.62%; under `O=C(Nc1nc2ccccc2n1CCN1CCCCC1)c1ccc(Cl)cc1`, -5.1%; under `S=c1[nH]ncn1/N=C/c1ccccc1`, 14.4%. With `Nc1nc(CN2CCN(Cc3ccc4c(c3)OCO4)CC2)nc(Nc2ccccc2)n1`, the “hERG current change (%, negative = inhibition) at 1uM” value is reported as -77.4%.

As to `O=C(CCN1CCN(CC(=O)Nc2ccccc2Cl)CC1)Nc1ccccc1F`, the “hERG current change (%, negative = inhibition) at 1uM” value is listed as -54%. In the case of `COc1ccc(C(=O)C2CCCN(Cc3cccn3-c3nccs3)C2)cc1F` (stereo not shown) it was -91.4%; in that of `Cn1c(CSCc2ccc(Cl)c(Cl)c2)nnc1SCC(=O)Nc1nccs1`, 2.81%. In the case of `CN1CCN(C(=O)c2cnn(-c3ccccc3)c2NC(=O)c2ccc(Br)cc2)CC1` it was -88.5%; in that of `CCOc1cc(C2/C(=C(/O)c3ccc(OC(C)C)cc3)C(=O)C(=O)N2CCCOC)ccc1O` (stereo not shown), 21.3%.

`O=C(NCCO)/C(=C\c1ccc([N+](=O)[O-])o1)NC(=O)c1ccccc1`: the “hERG current change (%, negative = inhibition) at 1uM” value is 4.89%.

Turning to `Nc1c(-c2ccccc2)nc(Cl)nc1-c1ccccc1`, the “hERG current change (%, negative = inhibition) at 1uM” value turned out to be 13.2%.

Turning to `CC(=O)NS(=O)(=O)c1ccc(NC(=O)C(Sc2ccccc2)c2ccccc2)cc1` (stereo not shown), the “hERG current change (%, negative = inhibition) at 1uM” value is 7.09%. Under `Clc1ccc2c(N3CCNCC3)ccnc2c1` stands -15.4%; under `Cc1cccn2c(=O)c3cc(C(=O)NCC4CCCO4)c(=N)n(Cc4cccnc4)c3nc12` (stereo not shown), -96.3%. Turning to `COc1ccc2[nH]cc(C(O)CN3CCN(c4ccccc4F)CC3)c2c1` (stereo not shown), the “hERG current change (%, negative = inhibition) at 1uM” value is 8.35%. In the case of `Clc1ccc2c(c1)C(c1ccccc1Cl)=NCc1nnc(N3CCN(CCOc4ccccc4)CC3)n1-2.O=C(O)/C=C/C(=O)O` it was -50.8%.
